From the supplement of paper PMC10646978
± gives the standard deviation.

What was measured:
Conditions in all cases: modulator concentration 10 µM
[1] = test system: RAW-Dual (murine macrophage reporter line); assay: NF-kB reporter (SEAP) activity fold change vs agonist alone; higher = enhanced NF-kB activity
Method in brief: (§1)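 Overnight stimulation with a PRR agonist followed pre-incubation for 1 hour at 37 °C with compound at 10 μM final. This was done in RAW-Dual murine macrophage reporter cells seeded at 50 000 per well in 384-well plates. NF-κB (SEAP, QUANTI-Blue absorbance at 620 nm) and IRF (Lucia luciferase, QUANTI-Luc luminescence) were read from the supernatant. Each reporter's fold change relative to the mean agonist-only control on the same plate was averaged over replicate plates.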

[2] = test system: RAW-Dual (murine macrophage reporter line); assay: IRF reporter (Lucia luciferase) activity fold change vs agonist alone; higher = enhanced IRF activity
Method in brief: as §1

[3] = test system: RAW-Dual (murine macrophage reporter line); assay: viability score (confluency relative to resting cells, overnight) (fraction); higher = more viable, active = viable (0.7 or more)
Method in brief: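 RAW-Dual macrophages in 384-well plates were treated overnight with compound at 10 μM final. IncuCyte imaging recorded confluency, and IncuCyte software built two confluency masks across every imaged well. The viability score expresses confluency relative to resting cells and was judged against a cutoff, which a compound met only if both masks exceeded 70% of resting cells.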

[4] = agonist: CpG ODN 1826 0.5 ug/mL

SMILES	NF-kB reporter [1, 4]	NF-kB reporter ([1]; agonist: LPS 0.1 ug/mL)	NF-kB reporter ([1]; agonist: MPLA […])	IRF reporter ([2]; agonist: 3'3'-cGAMP 10 ug/mL)	IRF reporter ([2]; agonist: LPS 0.1 ug/mL)	IRF reporter ([2]; agonist: MPLA […])	viability score [3]
NC[C@H]1CC[C@H](C(=O)O)CC1	0.939 ± 0.1	1.06 ± 0.073	0.958 ± 0.021	0.993 ± 0.14	1.01 ± 0.061	1.13 ± 0.11	0.999 (active)
CCc1ccc(Cc2ccc3c(c2)[C@]2(OC3)O[C@H](CO)[C@@H](O)[C@H](O)[C@H]2O)cc1.O	1.04 ± 0.29	1.08 ± 0.054	1.07 ± 0.094	0.883 ± 0.033	1.04 ± 0.12	1.16 ± 0.26	0.987 (active)
COc1cc2nc(N(C)CCCNC(=O)C3CCCO3)nc(N)c2cc1OC.Cl (stereo not drawn)	0.585 ± 0.096	0.838 ± 0.14	0.958 ± 0.056	0.382 ± 0.26	0.996 ± 0.22	1.09 ± 0.2	0.996 (active)
O=C(NCC#CCN1CCc2ccccc2C1)c1cccc(Br)c1	0.87 ± 0.043	1.12 ± 0.095	0.94 ± 0.057	1.01 ± 0.057	1.14 ± 0.069	1.26 ± 0.12	1.01 (active)
Nc1ccccc1S(N)(=O)=O [Prestw-913]	0.95 ± 0.19	1.07 ± 0.13	1.04 ± 0.092	0.943 ± 0.062	0.991 ± 0.23	1.1 ± 0.2	0.995 (active)
CC12CC3CC(C)(C1)CC(N)(C3)C2.Cl	0.831 ± 0.1	0.892 ± 0.086	0.855 ± 0.074	1.24 ± 0.056	1.2 ± 0.099	1.14 ± 0.095	0.978 (active)
CN(C)CC/C=C1/c2ccccc2Sc2ccc(Cl)cc21	0.942 ± 0.058	1.02 ± 0.085	1.08 ± 0.078	0.925 ± 0.043	1.08 ± 0.19	1.23 ± 0.38	1.02 (active)
COCCNCCOc1cc(C)c(Cl)c(C)c1	0.908 ± 0.078	0.952 ± 0.045	0.932 ± 0.085	0.947 ± 0.049	1.52 ± 0.098	1.67 ± 0.17	0.974 (active)
CCN1CCN(Cc2ccc(Nc3ncc(F)c(-c4cc(F)c5nc(C)n(C(C)C)c5c4)n3)nc2)CC1.CS(=O)(=O)O	0.095 ± 0.023	0.793 ± 0.04	3.04 ± 0.21	0.29 ± 0.018	0.19 ± 0.035	0.314 ± 0.03	0.852 (active)
COc1ccc(N2CC(C(=O)NCc3ccccc3C(F)(F)F)CC2=O)cc1 (stereo not drawn)	1 ± 0.11	1.07 ± 0.085	0.935 ± 0.041	1.03 ± 0.051	1.2 ± 0.1	1.14 ± 0.29	1 (active)
O=C(O)CSc1nnc(Br)n1-c1ccc(C2CC2)c2ccccc12	1.08 ± 0.15	0.924 ± 0.32	0.899 ± 0.05	0.624 ± 0.15	1.35 ± 0.31	1.28 ± 0.1	1 (active)
Cc1ccc(NC(=O)c2ccc(CN3CCN(C)CC3)cc2)cc1Nc1nc(-c2cccnc2)cs1	0.228 ± 0.018	1.18 ± 0.067	1.74 ± 0.17	0.414 ± 0.051	0.703 ± 0.051	0.691 ± 0.058	0.981 (active)
CN(C)CCCOc1nn(Cc2ccccc2)c2ccccc12.Cl	0.704 ± 0.032	0.913 ± 0.073	0.803 ± 0.045	0.892 ± 0.043	1.14 ± 0.27	1.22 ± 0.43	1 (active)
O=c1c(-n2ccnn2)c[nH]n1-c1cc(N2CCOCC2)ncn1	0.74 ± 0.2	0.846 ± 0.046	0.853 ± 0.054	0.878 ± 0.04	1.09 ± 0.26	1.09 ± 0.15	1 (active)
Cl.c1ccc(CC2=NCCN2)cc1	0.999 ± 0.14	1.08 ± 0.17	0.923 ± 0.051	0.887 ± 0.027	1.17 ± 0.22	1.13 ± 0.1	0.993 (active)
CN(C)CCC=C1c2ccccc2Sc2ccc(Cl)cc21.Cl	0.333 ± 0.095	0.862 ± 0.052	1.12 ± 0.13	0.412 ± 0.046	1.39 ± 0.18	1.69 ± 0.16	0.547 (inactive)
CCc1nc2ccc(C(=O)NC3CCC(n4cccn4)CC3)cc2s1 (stereo not drawn)	1.02 ± 0.098	1.04 ± 0.082	1.03 ± 0.054	0.959 ± 0.047	0.964 ± 0.045	0.925 ± 0.14	1 (active)
Cc1nc(Nc2ncc(C(=O)Nc3c(C)cccc3Cl)s2)cc(N2CCN(CCO)CC2)n1.Cl	0.802 ± 0.035	1.01 ± 0.12	1.06 ± 0.067	0.976 ± 0.048	1.22 ± 0.28	1.34 ± 0.45	1 (active)
COc1cc(=O)n(C)cc1C(=O)Nc1cccnc1	1.06 ± 0.065	0.817 ± 0.13	1.06 ± 0.065	0.943 ± 0.064	0.899 ± 0.17	0.915 ± 0.25	0.967 (active)
O=C(NCCCOc1cccc2cccnc12)c1cccnc1	0.892 ± 0.081	0.909 ± 0.077	1.11 ± 0.13	1 ± 0.049	1.17 ± 0.2	1.25 ± 0.39	0.989 (active)
CCC(=O)Nc1ccc(NC(=O)c2ccc([N+](=O)[O-])cc2)cc1	0.982 ± 0.086	1.05 ± 0.072	0.991 ± 0.14	0.978 ± 0.054	1.43 ± 0.12	1.12 ± 0.075	1.01 (active)
Cn1c(=O)cc(N2CCC[C@@H](N)C2)n(Cc2cc(F)ccc2C#N)c1=O	0.989 ± 0.074	1.02 ± 0.055	1.02 ± 0.044	0.225 ± 0.013	0.971 ± 0.061	0.886 ± 0.082	1 (active)
Cl.NCCCC(N)(C(=O)O)C(F)F.O (stereo not drawn)	1.06 ± 0.25	1.09 ± 0.065	1.2 ± 0.18	0.922 ± 0.035	1.3 ± 0.15	1.19 ± 0.15	0.994 (active)
CC(Sc1ccc(Cl)cc1)C(=O)NCc1cccnc1 (stereo not drawn)	1.07 ± 0.09	0.846 ± 0.065	1.08 ± 0.2	0.846 ± 0.031	0.905 ± 0.058	0.741 ± 0.14	0.992 (active)
